Results on 40 compounds are retold here after PubChem BioAssay (NCATS).

A number with no mark means an inactive call. Cut-off read from the data, not from the text of the source: active = potency below about 10 µM; inactive = the rest.
Potency is the fitted concentration of half-maximal effect.

The target of the assay is Lysosomal acid glucosylceramidase (Homo sapiens) (UniProt P04062). Kind of assay: Glucocerebrosidase-p2 (AID 348). The settings on record: purified GBA, blue fluorogenic substrate, 40 min. From the text: Beta-glucocerebrosidase catalyzes the hydrolysis of beta-glucocerebroside to glucose and ceramide. The inherited deficiency of beta-glucocerebrosidase results in Gaucher disease, which is characterized by a wide variety of symptoms including hepatosplenomegaly, anemia, thrombocytopenia, bony lesions and bone marrow infiltration with characteristic storage cells, known as Gaucher cells. There are also forms of the disorder affecting the central nervous system. Patients with the same genotypes can manifest with diverse clinical presentations and it is believed that improper folding and trafficking of beta-glucocerbrosidase may contribute to the phenotypes observed.
Lysosomal acid glucosylceramidase (Homo sapiens), sequence (P04062 whole entry, looked up): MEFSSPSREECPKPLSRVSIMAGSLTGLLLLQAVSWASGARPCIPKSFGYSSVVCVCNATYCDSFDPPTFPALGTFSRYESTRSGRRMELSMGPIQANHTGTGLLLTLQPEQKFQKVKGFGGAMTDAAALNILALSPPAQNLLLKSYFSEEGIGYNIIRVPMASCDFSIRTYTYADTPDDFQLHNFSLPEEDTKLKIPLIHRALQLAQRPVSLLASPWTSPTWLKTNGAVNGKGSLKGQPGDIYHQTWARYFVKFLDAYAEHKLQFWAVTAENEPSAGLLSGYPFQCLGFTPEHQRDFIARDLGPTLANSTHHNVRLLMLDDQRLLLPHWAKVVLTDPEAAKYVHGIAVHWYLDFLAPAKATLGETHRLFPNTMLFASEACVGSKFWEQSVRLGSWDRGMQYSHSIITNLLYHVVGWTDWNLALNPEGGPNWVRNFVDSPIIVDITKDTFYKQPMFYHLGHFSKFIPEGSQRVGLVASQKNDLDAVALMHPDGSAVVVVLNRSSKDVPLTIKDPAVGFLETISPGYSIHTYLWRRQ
Low molecular weight molecules, acting as chaperones, may potentially restore trafficking of misfolded beta-glucocerebrosidase from the endoplasmic reticulum to the lysosomes, thereby enhancing functional lysosomal beta-glucocerebrosidase activity.
Using normal beta-glucocerebrosidase, an assay was developed to screen for small molecule inhibitors that could potentially act as molecular chaperones on the mutant forms [developed with NIH investigator Dr. Ellen Sidransky#s laboratory]. Two pro-fluorescent substrates were chosen for two screens against a small molecule library. One beta-glucocerebrosidase assay used Resorufin beta-D-Glucopyranoside (Marker Gene Technology Inc.), generating a red fluorescent product. The second assay used […] fluorescent product. The Km for the Resorufin beta-D-Glucopyranoside and Fluorescein di-beta-D-Glucopyranoside were determined to be 71.2 uM and 855 uM, respectively. The IC50 values of Conduritol B Epoxide, a known glucocerebrosidase inhibitor, were determined to be 87.5 uM and 117 uM, respectively. The use of two difference pro-fluorescent substrates in the screens helped to eliminate false positives. All compounds were screened in a titration series resulting in AC50s (e.g., IC50s or EC50s). Data normalization and AC50 calculations were accomplished using GeneData software.
NCGC Assay Protocol Summary
Both enzyme and substrate were diluted in buffer composed of 50mM citric acid/KH2PO4, 10mM sodium taurocholate and 0.01% tween-20 at pH 5.9. The final concentration of the enzyme was 0.2 nM in both assays. The compound library was titrated in 7 to 15 concentrations for the primary screens with a final concentration ranging from 0.6 nM to 50 uM. This particular assay protocol is for the "blue" substrate, and it was performed in 1536-well plate format as follows:
Blue fluorescence substrate assay:
1 uL substrate (final concentration of 80 uM)
Incubate at room temperature (RT) for 40 minutes
3 uL stop solution (1 M NaOH and 1 M glycine in water)
Read the plate in Viewlux plate reader (Ex=365(10) and Em=440(10)).
`COc1ccc2[nH]cc(CCNc3nc(-c4c(C)noc4C)nc4ccccc34)c2c1`: the Potency was over 2.29 µM. With `O=c1c(CCc2ccccc2)nc2cnc(N3CCNCC3)nc2n1-c1ccccc1`, the Potency was over 11.4 µM. Take `COc1cccc(-c2ccc3ncnc(Nc4ccccc4)c3c2)c1`: the Potency is over 11.4 µM. On to `COc1ccc(-c2nc3cnc(N4CCOCC4)nc3n(-c3ccc(OC)cc3)c2=O)cc1`, for which the Potency is over 11.4 µM.

For `CCNc1ncc2nc(-c3ccc(OC)cc3)c(=O)n(C)c2n1`, the Potency was over 11.4 µM. `CCNc1ncc2nc(-c3ccccc3)c(=O)n(CCC#N)c2n1`: the Potency is over 11.4 µM. The result for `CN1CCN(c2ncc3nc(-c4cn(C)c5ccccc45)c(=O)n(CCC#N)c3n2)CC1` reads over 11.4 µM; that for `O=c1cnc2cnc(Oc3ccccc3)nc2n1Cc1cccs1`, over 11.4 µM.

With `COc1cccc(Nc2ncc3nc(-c4ccc(F)cc4)c(=O)n(CCC#N)c3n2)c1`, the Potency is over 11.4 µM. For the compound `COCCn1c(=O)c(-c2ccc(F)cc2)nc2cnc(Nc3cccc(OC)c3)nc21`, the Potency was over 11.4 µM. To `CN(C)c1nc(-c2cccc(NS(C)(=O)=O)c2)nc2ccccc12` belongs over 11.4 µM; to `c1ccc(NN(Cc2cnccn2)c2ccccc2)cc1`, over 11.4 µM; to `COCCn1c(=O)c(-c2cccc(C#N)c2)nc2cnc(OCc3ccccc3)nc21`, over 11.4 µM. On to `COc1ncc2nc(CCc3ccccc3)c(=O)n(-c3ccccc3)c2n1`, for which the Potency is over 11.4 µM. For the compound `COc1ccccc1CNc1ncnc2ccc(-c3ccc(C(=O)N(C)C)cc3)cc12`, the Potency was over 11.4 µM. Consider `O=c1c(CCc2ccccc2)nc2cncnc2n1Cc1ccccc1`, for which the Potency is over 11.4 µM.

For `c1cn(-c2ncnc3ccc(-c4ccoc4)cc23)cn1`, the Potency is over 11.4 µM.

As for `Cc1cnc(CNc2ncnc3ccc(-c4ccccc4Cl)cc23)cn1`, the Potency is over 11.4 µM. Turning to `O=c1c(-c2ccccc2)nc2cncnc2n1Cc1ccccc1`, the Potency was over 11.4 µM.

Turning to `Cc1cnc(CNc2ncnc3ccc(-c4ccc(N(C)C)cc4)cc23)cn1`, the Potency is over 11.4 µM. Regarding `Cc1nc2cnc(N3CCOCC3)nc2n(CCc2ccccc2)c1=O`, the Potency was over 11.4 µM. As to `CN(Cc1ccco1)c1cc(-c2ccc3c(c2)OCO3)ncn1`, the Potency is over 11.4 µM.

For `COCCNc1ncnc2ccc(-c3ccccc3OC)cc12`, the Potency is over 11.4 µM. The result for `COc1ccccc1CNc1ncncc1-c1ccccc1Cl` reads over 11.4 µM. To `Cc1ccccc1-c1ccc2ncnc(N3CCOCC3)c2c1` belongs over 11.4 µM; to `CN1CCN(c2ncc3nc(-c4cccc(C#N)c4)c(=O)n(CCc4ccccc4)c3n2)CC1`, over 11.4 µM; to `CCNc1ncc2nc(C)c(=O)n(CCc3ccccc3)c2n1`, over 11.4 µM. The result for `COc1ncc2nc(-c3cccs3)c(=O)n(CCC#N)c2n1` reads over 11.4 µM; that for `Nc1nc(N)c(-c2cccc(C(F)(F)F)c2)c(Cc2cccc(C(F)(F)F)c2)n1`, over 11.4 µM. Turning to `COc1ccc(-c2nc3cnc(Oc4cccc(Cl)c4)nc3n(C[C@H]3CCCO3)c2=O)cc1`, the Potency was over 11.4 µM. To `Cc1ccccc1-c1ccc2ncnc(-n3ccnc3)c2c1` belongs over 11.4 µM.

For `COc1ccc(-n2c(=O)c(-c3cccs3)nc3cnc(N4CCN(C)CC4)nc32)cc1`, the Potency was over 11.4 µM.

Consider `N#Cc1cccc(-c2ccc3ncnc(NCc4cccs4)c3c2)c1`, for which the Potency is over 11.4 µM. In the case of `CN(C)C(=O)c1ccc(-c2nc(N3CCOCC3)c3ccccc3n2)cc1`, the Potency is over 11.4 µM.

As for `O=C1C=C(NCCc2cc(Br)c(O)c(Br)c2)C(=O)c2ncccc21`, the Potency is over 11.4 µM. The result for `Cc1nc2cnc(OCc3ccccc3)nc2n(CCc2ccccc2)c1=O` reads over 11.4 µM; that for `COc1cccc(Cn2c(=O)c(CCc3ccccc3)nc3cnc(N(C)C)nc32)c1`, over 11.4 µM. For `FC(F)(F)c1ccccc1-c1nc(NCc2cccnc2)c2ccccc2n1`, the Potency was over 11.4 µM. To `COc1cccc(-c2nc(N(C)C)c3ccccc3n2)c1` belongs over 11.4 µM; to `c1cncc(CNc2nc(-c3cccnc3)nc3ccccc23)c1`, over 11.4 µM.
